Data reported in PubChem BioAssay (EPA / NIEHS).
Calls of active or inactive are those of the source. Rule for the calls: active = hit-call score of the fitted dose curve at least 0.9, where 1 is the maximum; inactive = score below 0.9.

Experiments:
[1] = read-out: Interferon-gamma inducible Protein 10 (IP10), CXCL10 (gene 3627); assay: BSK_hDFCGF_IP10: BioMAP Diversity Plus: hDFCGF Assay for Interferon-gamma inducible Protein 10 (IP10) Biomarker Activity (AID 2283053); details: primary human foreskin fibroblasts; actives raise or lower the signal
In short: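 ELISA quantification of IP-10 after a 24 h chemical exposure of human dermal foreskin fibroblast primary cultures. Both increases and decreases versus DMSO fitted.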

[2] = read-out: Urokinase-type plasminogen activator receptor (uPAR), PLAUR (gene 5329); assay: BSK_CASM3C_uPAR: BioMAP Diversity Plus: CASM3C Assay for Urokinase-type plasminogen activator receptor (uPAR) Biomarker Activity (AID 2283054); details: primary human coronary artery smooth muscle cells; actives raise or lower the signal;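 note: cell-surface uPAR protein level quantified by ELISA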
[3] = read-out: Vascular cell adhesion molecule 1 (VCAM1), VCAM1 (gene 7412); assay: BSK_CASM3C_VCAM1: BioMAP Diversity Plus: CASM3C Assay for Vascular cell adhesion molecule 1 (VCAM1) Biomarker Activity (AID 2283055); details: primary human coronary artery smooth muscle cells; actives raise or lower the signal;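 note: VCAM-1 protein level quantified by ELISA on the cells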
[4] = read-out: Collagen III, COL3A1 (gene 1281); assay: BSK_hDFCGF_CollagenIII: BioMAP Diversity Plus: hDFCGF Assay for Collagen III Biomarker Activity (AID 2283056); details: primary human foreskin fibroblasts; actives raise or lower the signal
In short: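 hDFCGF primary human dermal fibroblasts; 24 h chemical exposure; collagen III by ELISA; bidirectional curve fit vs DMSO baseline (gain or loss of signal).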

[5] = read-out: Epidermal growth factor receptor (EGFR), EGFR (gene 1956); assay: BSK_hDFCGF_EGFR: BioMAP Diversity Plus: hDFCGF Assay for Epidermal growth factor receptor (EGFR) Biomarker Activity (AID 2283057); details: primary human foreskin fibroblasts; actives raise or lower the signal
In short: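 EGFR levels by ELISA in human dermal fibroblast cultures, 24 h post-treatment, fitted bidirectionally versus DMSO. Parallel wells stained with sulforhodamine B to detect overt cytotoxicity.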

[6] = read-out: Interleukin-8 (IL8), CXCL8 (gene 3576); assay: BSK_hDFCGF_IL8: BioMAP Diversity Plus: hDFCGF Assay for Interleukin-8 (IL8) Biomarker Activity (AID 2283058); details: primary human foreskin fibroblasts; actives raise or lower the signal
In short: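 ELISA read-out of IL-8 from primary human foreskin fibroblast cultures taken 24 h after dosing; values are bidirectional fits relative to DMSO vehicle.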

[7] = BSK_hDFCGF_Proliferation: Cell Proliferation Assessment in the BioMAP Diversity Plus: hDFCGF Assay (AID 2283059); details: primary human foreskin fibroblasts;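 note: curves fitted for both rise and fall of signal versus DMSO baseline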
In short: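 This proliferation readout used SRB total-protein staining of human foreskin fibroblasts […], normalized to DMSO with bidirectional curve fitting.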

[8] = read-out: Macrophage colony-stimulating factor (MCSF), CSF1 (gene 1435); assay: BSK_hDFCGF_MCSF: BioMAP Diversity Plus: hDFCGF Assay for Macrophage colony-stimulating factor (MCSF) Biomarker Activity (AID 2283060); details: primary human foreskin fibroblasts; actives raise or lower the signal
In short: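 ELISA read-out of M-CSF in human dermal foreskin fibroblast cultures, 24 h after chemical dosing; gain or loss of signal fitted bidirectionally relative to DMSO baseline.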

[9] = BSK_hDFCGF_SRB: Viability Assessment in the BioMAP Diversity Plus: hDFCGF Assay (AID 2283061); details: primary human foreskin fibroblasts;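 note: cells exposed to compound for 24 h before the read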
In short: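 Primary human foreskin fibroblasts; 24 h post-dose; fixed 10% TCA, stained 0.1% SRB, A560 read; total protein as overt cytotoxicity measure; curves fit bidirectionally vs DMSO control.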

[10] = read-out: TIMP metallopeptidase inhibitor 1 (TIMP1), TIMP1 (gene 7076); assay: BSK_hDFCGF_TIMP1: BioMAP Diversity Plus: hDFCGF Assay for TIMP metallopeptidase inhibitor 1 (TIMP1) Biomarker Activity (AID 2283062); details: primary human foreskin fibroblasts; actives raise or lower the signal
In short: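 ELISA readout of TIMP-1 from human dermal foreskin fibroblast cultures 24 h post-dosing. Curves were fitted in both directions against DMSO baseline, with SRB total-protein staining in parallel cultures as a cytotoxicity check.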

[11] = read-out: Monokine induced gamma interferon (MIG), CXCL9 (gene 4283); assay: BSK_hDFCGF_MIG: BioMAP Diversity Plus: hDFCGF Assay for Monokine induced gamma interferon (MIG) Biomarker Activity (AID 2283063); details: primary human foreskin fibroblasts; actives raise or lower the signal
In short: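 Fibroblasts (human foreskin, primary) dosed, 24 h, MIG by ELISA; fit bidirectional vs DMSO.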

[12] = read-out: Matrix Metallopeptidase 1 (MMP1), MMP1 (gene 4312); assay: BSK_hDFCGF_MMP1: BioMAP Diversity Plus: hDFCGF Assay for Matrix Metallopeptidase 1 (MMP1) Biomarker Activity (AID 2283064); details: primary human foreskin fibroblasts; actives raise or lower the signal
In short: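 ELISA read-out of MMP1 from human foreskin fibroblasts (primary skin cells), 24 h post-dose. Gain or loss of signal was fitted bidirectionally versus DMSO negative control; cytotoxicity was checked by SRB in parallel cultures.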

[13] = read-out: Vascular cell adhesion molecule 1 (VCAM1), VCAM1 (gene 7412); assay: BSK_hDFCGF_VCAM1: BioMAP Diversity Plus: hDFCGF Assay for Vascular cell adhesion molecule 1 (VCAM1) Biomarker Activity (AID 2283065); details: primary human foreskin fibroblasts; actives raise or lower the signal
In short: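 ELISA read-out of VCAM-1 on human skin fibroblasts, 24 h post-dose; gain or loss of signal fitted bidirectionally against DMSO baseline.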

[14] = read-out: Plasminogen activator inhibitor-1 (PAI1), SERPINE1 (gene 5054); assay: BSK_hDFCGF_PAI1: BioMAP Diversity Plus: hDFCGF Assay for Plasminogen activator inhibitor-1 (PAI1) Biomarker Activity (AID 2283066); details: primary human foreskin fibroblasts; actives raise or lower the signal
In short: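 PAI-1 levels in human dermal foreskin fibroblasts were quantified by ELISA 24 h after dosing, with gain or loss analysed against DMSO. Overt cytotoxicity was checked by sulforhodamine B total-protein staining in parallel cultures.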

[15] = read-out: Intercellular Adhesion Molecule 1 (ICAM1), ICAM1 (gene 3383); assay: BSK_KF3CT_ICAM1: BioMAP Diversity Plus: KF3CT Assay for Intercellular Adhesion Molecule 1 (ICAM1) Biomarker Activity (AID 2283067); details: primary human keratinocytes with fibroblasts; actives raise or lower the signal
In short: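 ELISA readout of ICAM-1; KF3CT human skin co-culture (keratinocytes + foreskin fibroblasts), 24 h post-dose; gain/loss fit vs DMSO baseline.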

[16] = read-out: Interferon-gamma inducible Protein 10 (IP10), CXCL10 (gene 3627); assay: BSK_KF3CT_IP10: BioMAP Diversity Plus: KF3CT Assay for Interferon-gamma inducible Protein 10 (IP10) Biomarker Activity (AID 2283068); details: primary human keratinocytes with fibroblasts; actives raise or lower the signal
In short: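 Signal is secreted/surface IP-10 by ELISA in a human primary skin co-culture of keratinocytes and foreskin fibroblasts, taken 24 h post-dosing; DMSO served as negative control.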

[17] = BSK_KF3CT_SRB: Viability Assessment in the BioMAP Diversity Plus: KF3CT Assay (AID 2283069); details: primary human keratinocytes with fibroblasts;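 note: read 24 h after compound addition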
In short: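 SRB read-out at 560 nm (0.1% stain, TCA-fixed cells) gauges overt cytotoxicity in a human skin keratinocyte–fibroblast co-culture 24 h post-dosing. Signal change was fitted bidirectionally relative to DMSO control.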

[18] = read-out: Interleukin-1 alpha (IL1a), IL1A (gene 3552); assay: BSK_KF3CT_IL1a: BioMAP Diversity Plus: KF3CT Assay for Interleukin-1 alpha (IL1a) Biomarker Activity (AID 2283070); details: primary human keratinocytes with fibroblasts; actives raise or lower the signal
In short: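 Primary skin co-culture (keratinocytes, foreskin fibroblasts), 24 h exposure; ELISA for IL-1a; bidirectional curve fit vs DMSO.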

[19] = read-out: TIMP metallopeptidase inhibitor 2 (TIMP2), TIMP2 (gene 7077); assay: BSK_KF3CT_TIMP2: BioMAP Diversity Plus: KF3CT Assay for TIMP metallopeptidase inhibitor 2 (TIMP2) Biomarker Activity (AID 2283071); details: primary human keratinocytes with fibroblasts; actives raise or lower the signal
In short: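 TIMP-2 measured by ELISA at 24 h in human keratinocyte/fibroblast primary co-cultures exposed to chemicals. Both increases and decreases were fitted against DMSO. Parallel cultures were stained with SRB for total protein as an overt-cytotoxicity check.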

[20] = read-out: Transforming growth factor beta 1 (TGFb1), TGFB1 (gene 7040); assay: BSK_KF3CT_TGFb1: BioMAP Diversity Plus: KF3CT Assay for Transforming growth factor beta 1 (TGFb1) Biomarker Activity (AID 2283072); details: primary human keratinocytes with fibroblasts; actives raise or lower the signal
In short: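 ELISA quantifies TGF-b1 at 24 h post-dose in a primary human skin co-culture of keratinocytes and fibroblasts, with gain or loss judged against DMSO. Parallel SRB total-protein staining flags overt cytotoxicity.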

Measured: AC50

CCCCc1nc2cccnc2n1Cc1ccc(-c2ccccc2-c2nnn[nH]2)cc1
active: [1] 32 µM | [7] 18.7 µM | [16] 29.7 µM
inactive: all other assays above

CC(C)c1cccc(C(C)C)c1NC(=O)NS(=O)(=O)c1cc(C(C)(C)O)co1
not listed: [8]
inactive: all other assays above

CC(C)c1cccc(C(C)C)c1
not listed: [10] | [12]
inactive: all other assays above

CCCCC(CC)COC(=O)CCCCCCCC(=O)OCC(CC)CCCC (stereo not given)
not listed: [14]
inactive: all other assays above

Cc1ccc(-c2cc(C(F)(F)F)nn2-c2ccc(S(N)(=O)=O)cc2)cc1
active: [2] 30.4 µM | [3] 29.9 µM
not listed: [10] | [12] | [14] | [18]
inactive: all other assays above

CC(C)NCC(O)c1ccc(O)c(O)c1 (stereo not given)
active: [7] 26.4 µM
not listed: [12] | [18]
inactive: all other assays above

COC(=O)CCCC(=O)OC
not listed: [10] | [14]
inactive: all other assays above

CCC(C)N(C)C(=O)c1cc2ccccc2c(-c2ccccc2Cl)n1 (stereo not given)
not listed: [8]
inactive: all other assays above

CCc1cc(C2=C(C(=O)O)N(c3ccccc3C(F)(F)F)S(=O)(=O)c3ccccc32)cc2c1OCO2
active: [4] 32.5 µM | [7] 15.5 µM | [12] 19.8 µM
not listed: [8]
inactive: all other assays above

CN(C)C(=O)NC1(c2ccccc2)CCN(CC[C@@]2(c3ccc(F)c(F)c3)CN(C(=O)c3ccccc3)CCO2)CC1
active: [7] 14.2 µM
not listed: [14] | [18]
inactive: all other assays above

COC(=O)CCC(=O)OC
not listed: [10]
inactive: all other assays above

CC1(C)C(=O)NC(=O)N1CO
not listed: [12]
inactive: all other assays above

CO[C@@H]1COCC[C@@H]1N[C@@H]1CC[C@@](C(=O)N2CCc3ncc(C(F)(F)F)cc3C2)(C(C)C)C1
not listed: [12] | [18]
inactive: all other assays above
